# Assay outcomes deposited in PubChem by National Center for Advancing Translational Sciences (NCATS).
# Shown are actives, neighbours in structure and some others; about 0.43% of the full set was active somewhere.
# aGlu spleen mod: qHTS Assay for Inhibitors and Activators of Human alpha-Glucosidase From Spleen Homogenate | Lysosomal alpha-glucosidase (Homo sapiens), P10253 | human spleen homogenate, 4-MU-alpha-glucoside fluorescence | Potency, µM (top dose mostly 79.9 µM), hits mostly inhibitors | 240,000 tested, 0.006% active
#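 Compounds were titrated against alpha-glucosidase in spleen homogenate at pH 5.0, with 1 mM 4-methylumbelliferyl substrate for 40 min at 37 C. Reactions were quenched with pH 10 NaOH/glycine and fluorescence measured.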
# GAA inhib: qHTS Assay for Inhibitors of Human alpha-Glucosidase as a Potential Chaperone Treatment of Pompe Disease | Lysosomal alpha-glucosidase (Homo sapiens), P10253 | purified human GAA, 4-MU-alpha-glucoside fluorescence | Potency, µM (doses to about 76.9 µM), actives largely listed as inhibitors | 200,000 tested, 0.005% active
#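 Fluorogenic assay: 4 nM human alpha-glucosidase with 400 uM 4-methylumbelliferyl-alpha-D-pyranoside in 50 mM citrate/phosphate, 0.005% Tween-20, pH 5.0, 20 min at room temperature. Compounds tested up to 77 uM; AC50 from Hill fits.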
# N370S GC mod: qHTS Assay for Inhibitors and Activators of N370S glucocerebrosidase as a Potential Chaperone Treatment of Gaucher Disease | N370S GC spleen homogenate, 4MU-glucoside fluorescence | Potency, µM (highest dose often 59.4 µM), actives largely listed as inhibitors | 330,000 tested, 0.092% active | AID 2101, 2009
# GLA inh pH 4.5: qHTS Assay for Inhibitors of Human alpha-Galactosidase at pH 4.5 | AID 1467, 2008 | purified enzyme, 4-MU-alpha-Gal fluorescence, pH 4.5 | Alpha-galactosidase A (Homo sapiens), P06280 | activity change, negative = inhibition, % at 105 µM | 230,000 tested, under 10 active
# Target sequence (P06280 whole entry, looked up): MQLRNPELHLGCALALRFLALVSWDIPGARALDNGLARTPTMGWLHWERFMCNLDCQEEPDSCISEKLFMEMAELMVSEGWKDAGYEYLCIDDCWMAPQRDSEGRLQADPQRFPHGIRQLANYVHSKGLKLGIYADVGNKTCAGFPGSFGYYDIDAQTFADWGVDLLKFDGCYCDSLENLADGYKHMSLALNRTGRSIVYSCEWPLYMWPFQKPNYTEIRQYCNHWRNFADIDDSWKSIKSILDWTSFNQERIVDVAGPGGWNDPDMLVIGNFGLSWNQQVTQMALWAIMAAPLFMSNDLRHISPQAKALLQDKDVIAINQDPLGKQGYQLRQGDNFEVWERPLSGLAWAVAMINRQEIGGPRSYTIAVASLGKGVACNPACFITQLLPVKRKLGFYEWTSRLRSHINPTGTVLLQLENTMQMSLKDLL
# GAA glycogen mod: qHTS Assay for Inhibitors and Activators of Human alpha-Glucosidase Cleavage of Glycogen; recombinant GAA, glycogen substrate, Amplex Red glucose oxidase fluorescence; Potency, µM (titrated, usually from 76.4 µM), actives largely listed as inhibitors; 300,000 tested, 0.38% active;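 further: the screen sought inhibitors and activators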
#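 Recombinant human alpha-glucosidase (4 nM final) hydrolysed bovine liver glycogen (30 ug) for 40 min at 37 C in pH 5.0 citrate/phosphate with 0.01% Tween-20. Released glucose detected by glucose oxidase/Amplex Red, Ex 573/Em 610 nm. Compounds up to 77 uM; AC50 from Hill fits.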
# GLA spleen mod: qHTS Assay for Inhibitors and Activators of Human alpha-Galactosidase From Spleen Homogenate. human spleen homogenate, 4MU-alpha-Gal fluorescence, 40 min. Potency, µM (highest dose often 80 µM), hits mostly inhibitors. 240,000 tested, 0.008% active
#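 Spleen homogenate 1 ug + cpd (titration) + 4-MU-alpha-D-galactopyranoside 1 mM; 37C 40 min; 50 mM citrate/phosphate pH 5.0, 0.01% Tween-20; stop pH 10; fluorescence 365/440; AC50 via Hill.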
# Numbers stand for hits; 0 = inactive; ? = inconclusive; - = no result shown; ! = not confirmed by another sample; [ ] = remark or other dose. The call rests on the fitted dose curve; in most records, active means well fitted curve in the direction sought with a large enough effect; inconclusive means small, poorly fitted or top-dose-only effect, or another doubt; inactive means no such curve, though single readings can be large; an effect the other way counts as inactive or inconclusive.
SMILES,aGlu spleen mod,GAA inhib,N370S GC mod,GLA inh pH 4.5,GAA glycogen mod,GLA spleen mod
Oc1ccc(C2=Nn3c(nnc3-c3ccco3)SC2)cc1O,0,0,0,0,16µM,0
COc1ccc(C(=O)/C=C(\C)Nc2ccc3c(c2)OCO3)cc1,0,0,0,0,35µM,0
CC1Sc2ccc(S(=O)(=O)CCC(=O)Nc3cc(F)ccc3F)cc2NC1=O (stereo not drawn),-,-,10µM,-,-,-
N#CCc1ccccc1[N+](=O)[O-],0,-,0,-,-,0
Nc1cc(Cl)c(N)c(Cl)c1,0,-,0,-,-,0
CCOC(=O)c1c(CSc2ccccc2)n(C)c2cc(Br)c(OCC(O)CNC(CO)(CO)CO)cc12 (stereo not drawn),0,0,14µM,0,0,0
CCCCCCCCCCCCCC[C@@H](O)[C@@H](O)[C@H](CO)NC(C)=O,0,-,0,-,-,0
COCC(=O)N1CCc2nc(-c3ccc(OC)cc3C)c3c(c2C1)CO[C@@H](c1ccccc1)C3,0[17.4 µM],-,0[12.8 µM],0,-,0[17.5 µM]
Nc1[nH]nc2nc3ccccc3cc12,0,0,0,0,?,0
Cc1ccc2nc(-c3ccc(N4C(=O)CC(N5CCN(CCO)CC5)C4=O)cc3)sc2c1 (stereo not drawn),0,0,18µM,0,0,0
Nc1ccc(O)cc1C(=O)OCC(=O)C12CC3CC(CC(C3)C1)C2,0,?,0,0,16µM,0
O=Nc1ccc(Nc2ccccc2)cc1,0,-,0,-,-,0
O=C(/C=C\c1ccc(O)c(O)c1)O[C@@H]1C[C@](O)(C(=O)O)C[C@@H](O)[C@@H]1O,0,-,0,0,-,0
CCOC(=O)/C(=N/Nc1ccccc1)c1csc(Nc2ccccc2)n1,0,0,0,0,?,0
CC(=Nc1ccccc1N)c1c(C)cc(=O)n(O)c1O,0,-,0,-,-,0
CC(=O)/C(=N/Nc1ccccc1)N1CCOCC1,0,0,0,0,10µM,0
O=C1NN(C(=O)Nc2ccc(Br)cc2)C(c2ccccc2)C1c1ccccc1 (stereo not drawn),0,-,0,-,-,0
CC(C)CCC[C@@H](C)[C@H]1CC[C@H]2[C@@H]3CC=C4CC(O)CC[C@]4(C)[C@H]3CC[C@]12C (stereo partly drawn),0,-,0,-,-,0
O=[N+]([O-])c1ccc(O)c(N=Cc2sc3ccccc3c2O)c1,0,0,0,0,0,0
COc1ccc(C2NC3=C(CCCC3)C(C#N)(C#N)C2(C#N)C#N)cc1 (stereo not drawn),0,0,0,0,0,0
Oc1ccc(/C=N/N2CCN(C3c4ccccc4-c4ccccc43)CC2)cc1,0,0[15.4 µM],0,0,0,0
CN(C)/N=C/c1c(O)ccc2ccccc12,0,0,0,0,14.1µM,0
NS(=O)(=O)c1ccc(NNC(=O)c2ccccc2C(=O)O)cc1,0,-,0,0,?,0
O=C1OC2(c3cc(Br)c(O)c(Br)c3Oc3c2cc(Br)c(O)c3Br)c2c(Cl)c(Cl)c(Cl)c(Cl)c21,0,-,0,-,-,0
O=c1c(O)c(-c2ccc(O)cc2O)oc2cc(O)cc(O)c12,0,0[15.4 µM],0,0,3.16µM,0
SMILES,aGlu spleen mod,GAA inhib,N370S GC mod,GLA inh pH 4.5,GAA glycogen mod,GLA spleen mod
CN1CCN(C(=O)Nc2cccc(Cl)c2)c2cccnc21,-,-,-,-,4.47µM,-
COC(=O)c1ccccc1S(=O)(=O)N1CCc2nc(-c3ccc(OC)cc3C)c3c(c2C1)CO[C@@H](c1ccccc1)C3,0[17.4 µM],-,0[12.8 µM],0,-,0[17.5 µM]
N#C/C(=C/c1cn(-c2ccccc2)nc1-c1cccc(OCc2ccc(F)cc2)c1)C(=O)NCCCn1ccnc1,0,0,15.8µM,0,0,0
O=C(CCc1ccc(O)cc1)c1c(O)cc(O)cc1O,0,-,18µM!,0,31µM,0
C/C(=N\NC(=S)Nc1ccccc1)C1Cc2ccccc2C(=O)O1 (stereo not drawn),0,-,0,0,16µM,0
Cc1cc(=O)oc2cc(NC(=O)[C@H](CCCCN)NC(=O)[C@H](CC3CCCCC3)NC(=O)OCC3c4ccccc4-c4ccccc43)ccc12,0,-,0,-,-,0
COc1ccc(N=Cc2sc(O)c3ccccc23)cc1,0,0,0,0,20µM,0
Cc1ccc(S(=O)(=O)c2cc(Nc3ccccc3)ccc2O)cc1,-,-,0,-,-,-
COc1ccc(NC(=S)NNc2ccc(S(=O)(=O)Nc3ccccc3C(=O)O)cc2[N+](=O)[O-])cc1,0,-,0,0,25.1µM,0
Cc1cc(N/N=C/c2ccc(O)cc2O)nc(N2CCOCC2)n1,0,0,0,0,15.7µM,0
Cc1cc(Nc2ccc(Cl)cc2)n(-c2ccccc2)n1,0,0,0,0,?,0
Oc1ccc(Nc2nc3ccccc3nc2Nc2ccc(O)cc2)cc1,0,0,4.47µM,0,19.8µM,0
CN(C)S(=O)(=O)c1cc(NC(=O)CN2CCN(c3ccccc3)CC2)ccc1Cl,0,?,0,0,0,0
C#CCOCCOCCOCCNc1nc(N2CCN(C(=O)CCCCCCCCCCNC(=O)[C@H](CCCCN)n3cc(CCO)nn3)CC2)nc(N2CCN(C(=O)CCCCCCCCCCNC(=O)[C@H](CCCCN)n3cc(C[C@@H](C)CC)nn3)CC2)n1,-,-,14µM,-,-,-
CSCC[C@H](NC(=O)[C@H](Cc1ccc(OS(=O)(=O)O)cc1)NC(=O)[C@@H](N)CC(=O)O)C(=O)NCC(=O)N[C@@H](Cc1c[nH]c2ccccc12)C(=O)N[C@@H](CCSC)C(=O)N[C@@H](CC(=O)O)C(=O)N[C@@H](Cc1ccccc1)C(N)=O,0,-,0,-,-,0
NC(N)=N/N=C/c1ccc(OCc2ccccc2)c(OCc2ccccc2)c1,-,-,11.2µM,-,0,-
O=c1oc2ccccc2nc1/C=C(\O)c1ccc(Br)cc1,0,-,0,0,?,0
Cn1c(=O)c2c(nc(N/N=C/c3ccco3)n2C)n(C)c1=O,0,?,0,0,8.91µM,0
